# Compound activity: PubChem BioAssay, several laboratories
# Rtt109 Vps75: C. albicans Rtt109 histone acetyltransferase inhibition; purified Rtt109/Vps75, ThioGlo CoA-SH fluorescence, 4 h; Q5AAJ8; actives 0.16% (n = 330,000); inhibition, % at 34.9 µM;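 active = inhibition of at least 50% in every replicate; inconclusive = best replicate reaches 50% inhibition but some replicates fall short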
# Myeloid diff 2: myeloid differentiation induction; calls only at 10 µM; AID 624256; actives 1% (n = 360,000); ER-HoxA9 myeloid progenitors, lysozyme-GFP differentiation, flow cytometry;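 active = normalized GFP-positive differentiation at or above the plate's own cutoff, the solvent-only control mean plus 3 SD; inconclusive = no clear call, values can overlap the other calls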;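 also: cells exposed to compound for four days before flow analysis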
# sPLA2-III inh: Blocks human group III sPLA2 activity; inhibition, % at 12.2 µM; QFRET BODIPY PC-A2 liposome hydrolysis, fluorescence; actives 0.56% (n = 370,000); Q9NZ20;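 active = inhibition above mean plus 3 SD of compounds lying within the high and low control bounds, cut at about 19% in these data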
# DAGLB inh: diacylglycerol lipase beta (human) inhibition; actives 0.059% (n = 340,000); HEK293T DAGLB membrane lysate, EnzChek fluorogenic substrate; AID 504411; inhibition, % at 5.17 µM; Q8NCG7; in the data active = inhibition above about 34%
# Target sequence (Q8NCG7 whole entry, looked up): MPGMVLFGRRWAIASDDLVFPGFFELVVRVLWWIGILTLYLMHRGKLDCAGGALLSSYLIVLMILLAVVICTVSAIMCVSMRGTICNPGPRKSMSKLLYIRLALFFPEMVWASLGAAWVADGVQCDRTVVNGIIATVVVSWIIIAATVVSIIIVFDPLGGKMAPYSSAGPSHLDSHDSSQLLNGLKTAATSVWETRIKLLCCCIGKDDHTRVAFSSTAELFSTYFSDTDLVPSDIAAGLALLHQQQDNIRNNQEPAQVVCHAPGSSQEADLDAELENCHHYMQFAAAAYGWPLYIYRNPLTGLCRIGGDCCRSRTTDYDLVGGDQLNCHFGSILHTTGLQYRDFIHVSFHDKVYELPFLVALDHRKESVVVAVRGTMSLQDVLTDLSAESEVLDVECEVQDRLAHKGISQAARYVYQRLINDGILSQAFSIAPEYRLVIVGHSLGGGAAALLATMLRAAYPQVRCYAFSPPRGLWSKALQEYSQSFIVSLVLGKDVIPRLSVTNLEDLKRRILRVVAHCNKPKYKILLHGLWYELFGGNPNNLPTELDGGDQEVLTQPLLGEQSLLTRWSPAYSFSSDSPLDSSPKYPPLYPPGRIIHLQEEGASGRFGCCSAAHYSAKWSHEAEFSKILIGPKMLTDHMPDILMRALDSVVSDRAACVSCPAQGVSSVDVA
# ABHD5-PLIN5 inh: inhibitors of human ABHD5-perilipin-5 interaction. Split G. princeps luciferase complementation, luminescence, 4 h. inhibition, % at 4 µM. actives 0.78% (n = 360,000). AID 602281;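 active = inhibition above the mean inhibition across every tested compound plus 3 SD, cut at about 22% in these data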
# Cardio protect: modulators protecting cardiomyocytes from myocardial damage; H9c2 cardiomyocytes, H2O2 injury protection, ATPLite, 2 h; protection from H2O2 cell death, % at 20 µM; actives 0.63% (n = 360,000);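 active = compounds giving at least 50% protection of heart cells from peroxide-induced death in the single-dose screen, raw or plate-pattern-corrected value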
# A number is an active result; . = inactive; ? = inconclusive; / = no result given; + = active, no number. In the library only some 2.9% were active in any assay of this set; here they are far more common.
SMILES,Rtt109 Vps75,Myeloid diff 2,sPLA2-III inh,DAGLB inh,ABHD5-PLIN5 inh,Cardio protect
O=Cc1c(NCc2ccccc2)c2ccccc2[nH]c1=O,.,.,.,.,.,.
Cn1c(=O)[nH]c(=O)c2c1nc(N1CCN(Cc3ccccc3)CC1)n2CCSc1ncccn1,.,+,.,.,.,.
Cc1nn(C)c(C)c1N1C(=O)c2cccc3c(N)ccc(c23)C1=O,.,+,.,.,.,.
COc1ccccc1CCNC(=O)c1cc(-c2ccncc2)nc2ccc(Br)cc12,.,.,.,.,.,.
COc1ccc(Br)cc1CN(C)CC(=O)NCc1ccc(F)cc1,.,+,.,.,.,.
O=C(C1CCCO1)N1CCN(C(=S)Nc2ccc(Cl)c(Cl)c2)CC1 (centres undefined),.,.,.,.,.,.
CCn1c(SCC(=O)Nc2ccc3c(c2)OCO3)nc2c(c1=O)SC(C)C2 (centres undefined),.,+,.,.,.,.
Cc1c(O)ccc2c(=O)c(Oc3ccccc3)coc12,.,.,.,.,.,.
COc1cccc(Nc2nc(-c3sc(NC(=O)c4ccco4)nc3C)cs2)c1,.,.,.,.,.,50.0
COc1cccc(C2=NN(C(=O)C3CC3)C(O)(C(F)(F)F)C2)c1 (centres undefined),/,.,.,.,.,.
CN1CCN(c2ccccc2NC(=O)c2ccc(-c3cccc([N+](=O)[O-])c3)o2)CC1,.,.,.,.,.,77.0
O=C(N/N=C/c1ccc2c(c1)OCO2)c1ccc(COCC(F)(F)C(F)F)cc1,.,.,/,.,.,.
C#CCOCCOCCOCCNc1nc(N2CCN(C(=O)CCCCCCCCCCNC(=O)[C@H](CO)n3cc(CCCSC)nn3)CC2)nc(N2CCN(C(=O)CCCCCCCCCCNC(=O)[C@H](CCCCN)n3cc(CCO)nn3)CC2)n1,.,.,.,.,49,.
COC(=O)C(=C/C=C/c1ccco1)C(=O)OC,.,.,.,.,23,.
COc1cc(-c2nnc(SCc3cc(=O)oc4cc(O)c(O)cc34)o2)cc(OC)c1OC,.,.,.,.,.,81
O=C(Cn1[nH]c(=O)c2ccccc2c1=O)N1CC=C(c2ccccc2)CC1,.,.,.,.,.,48
CC(C)OCCCNCc1cccs1,.,.,.,.,.,.
Cc1ccc(S(=O)(=O)N2CCN(C(=O)c3ccc(COc4ccccc4)o3)CC2)cc1,.,.,.,.,.,.
O=C(CCCn1cnc([N+](=O)[O-])n1)Nc1ccc(Cl)c(Cl)c1,.,.,.,.,27.8,.
Cc1cccc(NC(=O)c2oc3ccc(S(=O)(=O)N4CCOCC4)cc3c2C)c1C,.,.,.,.,.,76.2
COc1cccc(CNS(=O)(=O)c2cc3c(cc2Cl)NC(=O)CO3)c1,.,.,.,.,.,.
Cc1ccnc(NC(=O)CCC(=O)N(CC(=O)NCCc2ccccc2)c2ccc(F)cc2)c1,.,.,.,.,.,.
Cc1oc(C(C)(C)C)cc1C(=O)Nc1cccc(/C=C\C(=O)O)c1,.,.,.,.,22.7,.
NC(=O)c1cccc2c1C(=O)N(C1CCCCC1)C2,.,.,.,.,.,78
O=C(COc1ccccc1/C=C1\SC(=O)NC1=O)Nc1ccccc1,.,.,.,.,.,.
SMILES,Rtt109 Vps75,Myeloid diff 2,sPLA2-III inh,DAGLB inh,ABHD5-PLIN5 inh,Cardio protect
O=C(CSc1nnc(-c2ccccc2O)n1Cc1ccccc1)NNC(=O)c1ccccc1O,.,.,.,.,.,.
Cc1cc(C(=O)Nc2c(F)cc(F)cc2Br)c(C)o1,.,.,.,.,23.0,.
C[n+]1ccccc1/C=C/c1cc(Br)ccc1O,.,.,.,.,.,.
Cc1cc(C)c(NC(=O)CN2C(=O)NC3(CCCCC3)C2=O)c(C)c1,.,.,.,.,.,.
COc1ccc(CN(C)C(=O)c2cc(S(=O)(=O)N3CCCCCC3)ccc2OC)cc1OC,57.4,.,.,.,.,.
Cn1cccc1CC(=O)NNC(=O)Nc1ccc(F)cc1,.,.,.,.,.,.
COc1ccc(/C=C2\N=C(C)OC2=O)cc1OC,.,+,.,.,.,.
COc1cc(C2c3c(oc4ccccc4c3=O)C(=O)N2c2ccc(C)cn2)ccc1O (centres undefined),.,.,.,.,.,63.4
CCN(CC(=O)Nc1cc(Cl)ccc1C)C(=O)CCc1nc2ccccc2c(=O)[nH]1,.,?,.,.,.,69
O=C(NCc1ccccc1Br)c1cccs1,/,+,.,/,.,.
Cc1ccc(-n2c(=S)[nH]c3nc4c(cc3c2=O)COC(C)(C)C4)cc1,.,.,.,.,.,.
O=C(CNC(=O)c1nc[nH]c1C(=O)NCC(=O)OCc1ccccc1)OCc1ccccc1,.,.,.,.,.,96
COc1ccc(CC(=O)NC(C)c2nnc(SCCOc3ccc(OC)cc3)n2C)cc1 (centres undefined),.,+,.,.,.,.
O=C(NNc1nc2ccccc2s1)c1ccc(F)cc1,.,.,.,.,.,.
CC(=O)c1ccc2noc(-c3cccc(F)c3)c2c1,.,.,.,.,22.5,.
Cc1cc(N2CCCC2=O)cc(C)c1S(=O)(=O)NCCOc1ccccc1,.,.,.,.,.,.
CCC(C)[C@@H](NC(=O)OC(C)(C)C)c1nnc(S(=O)(=O)Cc2cccc(C)c2)o1 (some centres undefined),.,.,.,.,73.2,.
CCCCOc1ccc(C(=O)NCC(=O)N(C)Cc2nc3ccccc3c(=O)[nH]2)cc1,.,.,.,.,.,54
Cc1ccc(S(=O)(=O)N2CCCCC2)cc1NS(=O)(=O)c1ccccc1F,.,.,.,.,.,.
C/C=C/c1ccc(OCC(=O)Nc2cc(S(=O)(=O)N3CCOCC3)ccc2N2CCCC2)c(OC)c1,.,.,.,.,.,.
CCCCNC1=CC(=O)C(=O)c2ccccc21,.,+,.,.,.,.
O=S(=O)(NCCN1CCOCC1)c1ccc2ccccc2c1,.,.,.,.,.,.
CN1CCN(c2ccc(S(=O)(=O)N3CCCCC3)cc2NC(=O)Cc2ccc(Cl)cc2)CC1,.,.,.,.,.,.
Cc1cc(CN2C(=O)c3ccccc3C2=O)on1,.,.,.,.,.,.
Cc1cccc2sc(NC(=O)Cn3cccc3)nc12,.,+,.,.,.,.
SMILES,Rtt109 Vps75,Myeloid diff 2,sPLA2-III inh,DAGLB inh,ABHD5-PLIN5 inh,Cardio protect
CC(C)OCCCNC(=S)N1CCC(C(=O)c2ccc(F)cc2)CC1,/,.,.,.,.,.
Cc1cc(SCC(=O)OCC(=O)N(CCC#N)c2ccccc2)nc2ccccc12,.,.,.,.,.,.
COc1ccccc1OCCNC(=O)c1cc(C2CC2)nc2c1cnn2C(C)C,.,.,.,.,.,.
COc1cc(OC)cc(C(=O)NCCc2cnc[nH]2)c1,.,.,.,.,.,.
COc1ccc(C(=O)NN/C=C/C(=O)c2ccc(Br)cc2)cc1,/,.,.,.,.,58
O=C(NCc1csc(-c2cccs2)n1)C1CCCCC1,.,.,.,.,.,.
